The values that follow come from PubChem BioAssay (NCATS).

The nature of test [1]: qHTS profiling of the MIPE4 collection as inhibitors of Plasmodium falciparum (3D7) proliferation (AID 743344).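 Note: scaled between DMSO vehicle wells and 0.29 µM artemisinin as full inhibition.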 As to conditions: P. falciparum 3D7 in erythrocytes, SYBR Green DNA fluorescence, 72 h; at 28.5 µM. In short, it runs like this: (§1)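 Parasite DNA was quantified by SYBR Green I fluorescence (ex 485, em 535 nm) after overnight lysis in saponin/Triton buffer at room temperature. Cultures at 0.3% parasitemia and 2.5% hematocrit were first exposed to compound for 72 h at 37 C; signals were normalised to artemisinin (0.29 uM) and vehicle wells.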

A short description of test [2]: qHTS profiling of the MIPE4 collection as inhibitors of Plasmodium falciparum (DD2) proliferation (AID 743345). As to conditions: P. falciparum Dd2 in erythrocytes, SYBR Green DNA, 72 h; at 28.5 µM unless noted. In short, it runs like this: as §1
A short description of test [3]: qHTS profiling of the MIPE4 collection as inhibitors of Plasmodium falciparum (DD2) proliferation (Rep 2) (AID 743346). Conditions: P. falciparum Dd2 in erythrocytes, SYBR Green DNA, 72 h; at 28.5 µM. In short, it runs like this:
as §1

Test [4] is described as follows: qHTS profiling of the MIPE4 collection as inhibitors of Plasmodium falciparum (HB3) proliferation (AID 743347).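 Note: plate controls were DMSO vehicle wells for no effect and artemisinin wells for full effect.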 As to conditions: P. falciparum HB3 in erythrocytes, SYBR Green DNA, 72 h; at 28.5 µM. An outline of the steps:
as §1

Turning to `CCOC(=O)Nc1ccc(NCc2ccc(F)cc2)cc1N`, the parasite growth, % of DMSO control in test [1] was 12.8%. The parasite growth remaining, % of DMSO control (lower = more inhibition) in test [2] was determined as 13.7%. The parasite growth, % of control (lower = inhibition) in test [3] stood at 30.4%.
In test [1], `COc1cccc2c1[C@]13CCN(CC4CC4)[C@H](C2)[C@]1(OC)CCC(=O)C3` came in with a parasite growth, % of DMSO control of 98.3%. Besides, the parasite growth remaining, % of DMSO control (lower = more inhibition) in test [2] is 102%. Also, the parasite growth, % of control (lower = inhibition) in test [3] was determined as 31.9%.
For `O=C1C=CC[C@@H]2[C@H]3CCCN4CCC[C@@H](CN12)[C@@H]34`, the parasite growth, % of DMSO control in test [1] was 101%. Besides, the parasite growth remaining, % of DMSO control (lower = more inhibition) in test [2] is 99.7%. The parasite growth, % of control (lower = inhibition) in test [3] stood at 86.7%. This molecule had a growth, % of control in test [4] of 97.5%.
In test [1], `COc1ccc(CC2NCCc3cc(OC)c(OC)cc32)cc1OC` (centres undefined) displayed a parasite growth, % of DMSO control of 85.9%. In test [2], the parasite growth remaining, % of DMSO control (lower = more inhibition) is 85.6%. Also, the parasite growth, % of control (lower = inhibition) in test [3] turned out to be 55.8%. In addition, the growth, % of control in test [4] stood at 90.4%.
`C[C@]12COC(=O)C[C@@H]1CC[C@@H]1[C@H]2CC[C@@]2(C)[C@H]1CC[C@]2(C)O` showed a parasite growth, % of DMSO control in test [1] of 89.9%. In addition, the parasite growth remaining, % of DMSO control (lower = more inhibition) in test [2] came out at 96.6%. Besides, the parasite growth, % of control (lower = inhibition) in test [3] worked out at 93%.
The molecule `O=C(Oc1ccc([N+](=O)[O-])cc1)N1CCN(Cc2cccc(Oc3ccccc3)c2)CC1` showed a parasite growth, % of DMSO control in test [1] of 95.8%. Moreover, in test [2], the parasite growth remaining, % of DMSO control (lower = more inhibition) worked out at 92.5%. In addition, the parasite growth, % of control (lower = inhibition) in test [3] was found to be 181%. This molecule registered a growth, % of control in test [4] of 96.4%.
For the molecule `Cc1[nH]nc2ccc(-c3cncc(OC[C@@H](N)Cc4c[nH]c5ccccc45)c3)cc12`, in test [1], the parasite growth, % of DMSO control was 18.3%. For the same molecule, the parasite growth remaining, % of DMSO control (lower = more inhibition) in test [2] was 47.9%. Besides, the parasite growth, % of control (lower = inhibition) in test [3] came to 20.1%.
In the case of `CC(C)(C)c1cc(C=C(C#N)C#N)cc(Br)c1O`, the parasite growth, % of DMSO control in test [1] turned out to be 34.5%. Besides, the parasite growth remaining, % of DMSO control (lower = more inhibition) in test [2] is 93.3%. Further, the parasite growth, % of control (lower = inhibition) in test [3] came to 37.3%. The growth, % of control in test [4] is 34.7%.
In the case of `Clc1ccccc1C(c1ccccc1)(c1ccccc1)n1cccn1`, the parasite growth, % of DMSO control in test [1] came to 9.07%. The parasite growth remaining, % of DMSO control (lower = more inhibition) in test [2] amounted to 34.8%. Further, the parasite growth, % of control (lower = inhibition) in test [3] came to 11.6%.
On to `CC(=O)OCC1=C(C(=O)O)N2C(=O)[C@@H](N)[C@@H]2SC1`, for which the parasite growth, % of DMSO control in test [1] is 90.9%. Besides, the parasite growth remaining, % of DMSO control (lower = more inhibition) in test [2] worked out at 97.8%. Further, the parasite growth, % of control (lower = inhibition) in test [3] is 77.5%. In test [4], the growth, % of control was determined as 97.3%.
For `COc1ccc(N(C(=O)Oc2c(C)cccc2C)c2ccnc(Nc3ccc(N4CCN(C)CC4)cc3)n2)c(OC)c1`, in that order: 5.18%, 6.94%, 20.9% and 9.74%.
`CCOC(=O)c1c(C(C#N)=CN)c2ccc(Cl)c(Cl)c2n1C`: the parasite growth, % of DMSO control in test [1] amounted to 90%. In test [2], the parasite growth remaining, % of DMSO control (lower = more inhibition) was determined as 97.1%. For the same molecule, the parasite growth, % of control (lower = inhibition) in test [3] worked out at 149%. Further, the growth, % of control in test [4] stood at 89.6%.
In test [1], `CSCC[C@@H](NC(=O)[C@@H](Cc1ccccc1)NC(=O)CNC(=O)CNC(=O)[C@@H](N)Cc1ccc(O)cc1)C(=O)O` registered a parasite growth, % of DMSO control of 92.2%. The parasite growth remaining, % of DMSO control (lower = more inhibition) in test [2] is 49.8%. For the same molecule, in test [3], the parasite growth, % of control (lower = inhibition) worked out at 89.9%. This molecule also yielded a growth, % of control in test [4] of 99.5%.
`CCN1CCN(C(=O)Cc2ccc(Nc3ncc(F)c(Nc4ccc(C(=O)Nc5ccccc5Cl)cc4)n3)cc2)CC1` gave a parasite growth, % of DMSO control in test [1] of 6.35%. The parasite growth remaining, % of DMSO control (lower = more inhibition) in test [2] is 7.02%. The parasite growth, % of control (lower = inhibition) in test [3] stood at 14.2%. Besides, in test [4], the growth, % of control was 7.73%.
`COCC1(CO)C(=O)C2CCN1CC2` (centres undefined): in test [1], the parasite growth, % of DMSO control stood at 94.3%. Besides, the parasite growth remaining, % of DMSO control (lower = more inhibition) in test [2] worked out at 85.2%. For the same molecule, the parasite growth, % of control (lower = inhibition) in test [3] was 42%.
`C1=C2CCCN[C@H]2[C@@H]2C[C@H]1[C@@H]1CCCCN1C2` came in with a parasite growth, % of DMSO control in test [1] of 71.7%. The parasite growth remaining, % of DMSO control (lower = more inhibition) in test [2] came out at 84.7%. Further, the parasite growth, % of control (lower = inhibition) in test [3] is 69.3%.
Take `O=C(NCC1CCOCC1)c1cnc(Nc2ccc(Cl)cc2Cl)nc1C(F)(F)F`: the parasite growth, % of DMSO control in test [1] came to 52.4%. Also, in test [2], the parasite growth remaining, % of DMSO control (lower = more inhibition) came out at 102%. Further, the parasite growth, % of control (lower = inhibition) in test [3] turned out to be 52.2%.
As for `CCOC(=O)c1cncn1[C@H](C)c1ccccc1`, the parasite growth, % of DMSO control in test [1] was determined as 46.8%. Also, the parasite growth remaining, % of DMSO control (lower = more inhibition) in test [2] was determined as 98%. In test [3], the parasite growth, % of control (lower = inhibition) worked out at 70.6%. This molecule returned a growth, % of control in test [4] of 67.6%.
`CCOP(=O)(OCC)C(C)NC(=O)N(CCCl)N=O` (centres undefined) displayed a parasite growth, % of DMSO control in test [1] of 103%. For the same molecule, in test [2], the parasite growth remaining, % of DMSO control (lower = more inhibition) came out at 97.6%. In addition, the parasite growth, % of control (lower = inhibition) in test [3] worked out at 135%.
For `O=C(Nc1ccncc1)C(=O)c1cn(Cc2ccc(Cl)cc2)c2ccccc12`, the parasite growth, % of DMSO control in test [1] came out at 91%. Further, the parasite growth remaining, % of DMSO control (lower = more inhibition) in test [2] was 85.2%. Moreover, the parasite growth, % of control (lower = inhibition) in test [3] was determined as 81.4%.
Regarding `CC(=Cc1csc(C)n1)[C@@H]1C[C@H]2O[C@@H]2CCC[C@H](C)[C@@H](O)[C@@H](C)C(=O)C(C)(C)[C@@H](O)CC(=O)O1`, the parasite growth, % of DMSO control in test [1] was 14.6%. In addition, the parasite growth remaining, % of DMSO control (lower = more inhibition) in test [2] was 16.1%. Moreover, in test [3], the parasite growth, % of control (lower = inhibition) amounted to 36.4%. The growth, % of control in test [4] is 12.9%.
Molecule `O=S(=O)(F)Cc1ccccc1` registered a parasite growth, % of DMSO control in test [1] of 95.8%. Besides, the parasite growth remaining, % of DMSO control (lower = more inhibition) in test [2] came out at 95.2%. In addition, in test [3], the parasite growth, % of control (lower = inhibition) was 85.6%.
Regarding `COC[C@H]1OC(=O)c2coc3c2[C@@]1(C)C1=C(C3=O)[C@@H]2CC[C@H](O)[C@@]2(C)C[C@@H]1OC(C)=O`, the parasite growth, % of DMSO control in test [1] turned out to be 93.1%. Also, the parasite growth remaining, % of DMSO control (lower = more inhibition) in test [2] amounted to 83.2%. Besides, in test [3], the parasite growth, % of control (lower = inhibition) stood at 79.7%. In addition, in test [4], the growth, % of control came out at 48.8%.
With `CC=C(C)C(=O)N[C@@H](c1ccccc1)[C@@H](O)C(=O)O[C@H]1C[C@@]2(O)[C@@H](OC(=O)c3ccccc3)[C@@H]3[C@]4(OC(C)=O)CO[C@@H]4C[C@H](O)[C@@]3(C)C(=O)[C@H](OC(C)=O)C(=C1C)C2(C)C`, the parasite growth, % of DMSO control in test [1] was 4.24%. Moreover, in test [2], the parasite growth remaining, % of DMSO control (lower = more inhibition) turned out to be 14%. For the same molecule, in test [3], the parasite growth, % of control (lower = inhibition) came to 15.6%.
Molecule `CCNC(=O)CC1N=C(c2ccc(Cl)cc2)c2cc(OC)ccc2-n2c(C)nnc21` (centres undefined) had a parasite growth, % of DMSO control in test [1] of 26.1%. In addition, the parasite growth remaining, % of DMSO control (lower = more inhibition) in test [2] was 93.8%. The parasite growth, % of control (lower = inhibition) in test [3] was 70.5%. The growth, % of control in test [4] amounted to 42.1%.
For `CC(O)=C(C#N)C(=O)Nc1cc(Br)ccc1Br`, in that order: 80.7%, 97%, 78.2% and 93.7%.
In test [1], `C[C@H]([C@H](O)CCC(C)(C)O)[C@H]1CC[C@@]2(O)C3=CC(=O)[C@@H]4C[C@@H](O)[C@@H](O)C[C@]4(C)[C@@H]3CC[C@]12C` displayed a parasite growth, % of DMSO control of 93.7%. Also, the parasite growth remaining, % of DMSO control (lower = more inhibition) in test [2] came to 99.4%. The parasite growth, % of control (lower = inhibition) in test [3] was 93.3%. The molecule further returned a growth, % of control in test [4] of 59%.
The molecule `CC[C@@H]1[C@@H](C)O[C@@](O)([C@@H](C)[C@H](O)[C@H](C)[C@H]2OC(=O)C=CC=C[C@@H](C)[C@@H]([C@@H](C)[C@@H](O)[C@H](C)[C@@]3(O)C[C@H](O[C@H]4C[C@H](O)[C@H](O)[C@H](C)O4)[C@H](CC)[C@@H](C)O3)OC(=O)C=CC=C[C@@H]2C)C[C@H]1O[C@H]1C[C@H](O)[C@H](O)[C@H](C)O1` had a parasite growth, % of DMSO control in test [1] of 49.6%. Moreover, the parasite growth remaining, % of DMSO control (lower = more inhibition) in test [2] was 6.07%. In test [3], the parasite growth, % of control (lower = inhibition) is 25.8%. Moreover, the growth, % of control in test [4] came to 47.6%.
In the case of `Cc1c(N)nc([C@H](CC(N)=O)NC[C@@H](N)C(N)=O)nc1C(=O)N[C@H](C(=O)N[C@@H](C)[C@H](O)[C@@H](C)C(=O)N[C@@H](C(=O)NCCc1nc(-c2nc(C(=O)NCCC[S+](C)C)cs2)cs1)[C@@H](C)O)C(O[C@H]1O[C@H](CO)[C@H](O)[C@@H](O)[C@@H]1O[C@H]1O[C@H](CO)[C@@H](O)[C@H](OC(N)=O)[C@H]1O)c1cnc[nH]1` (some centres undefined), in test [1], the parasite growth, % of DMSO control was determined as 11%. Besides, the parasite growth remaining, % of DMSO control (lower = more inhibition) in test [2] came to 9.76%. For the same molecule, the parasite growth, % of control (lower = inhibition) in test [3] amounted to 15.5%. Moreover, the growth, % of control in test [4] came to 68.4%.
